# Measured values taken from the supplement of paper PMC6555819.
# Test system: VDR:RXRa (NR concentration 270 nM, RXRa partner concentration 90 nM)
# Experiment: PBM binding z-score (relative to random genomic background probes); higher = stronger binding; sequences stand for … in GC…GCGATTGACAGCGTAGAATGAAGG
# Description: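 Protein-binding microarray (Agilent 4x180K custom design, double-stranded 60-nt probes: 5' GC cap, 34-nt variable region, 24-nt constant primer region; full probe sequence given). Purified or IVT nuclear receptor:RXRα heterodimers (3:1 NR:RXRα, mostly 270:90 nM) or homodimers were incubated for 1 h in PBS with 2% milk and no ligand, then detected with Alexa488 antibodies. Fluorescence from o1-orientation probes (~5 replicates averaged) was converted to z-scores against 500 random hg19 background probes. Variable regions are seed direct-repeat (DR0–DR5) sites, all their single-nucleotide variants and half-site ablations.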
row,Sequence,PBM binding z-score
1,CCTATTAGTTGACCGTAAGGGCAACCGAAGCTCG,0.821
2,CCGACTGGGGCATAAGGTAACCATAAGCCAGCCC,-0.407
3,TCATATAGGTAAACAGGTGAAAGCCCGTAAGTTA,1.15
4,CCAGACAGCTGAGAAGGTAACTCAGCCTCGATTA,-0.312
5,AGATGTAGGTTAAGGGTCATTCAGGTTGGTTCGC,5.59
6,TAGCCGAGGTCATGGGCCAGTATACCACGCGAAC,5.46
7,GCTAGCAGCCCATTTGGGTCACTCAATGACGGGC,-0.389
8,TCATATAGGTAAAGATGAAAGTCGAACGATATGA,0.437
9,TCGAGTAGGTTAGTCGGAGCATTCAGCCAACATA,-0.307
10,CCTACTGGGCCACGAAAGGTCATTGAGTCAGTGA,4.67
11,TCTTGTAGATCAAAGTTTAAGAAAGCCGAAGCCT,0.555
12,TAGCCTAGGTCATTCGGGGGCCAGTATAGAAAGC,3.99
13,TGTCAAAGTTCAAAGGTACCGTAAGTATCCACAC,4.41
14,GATACAGGGTCAAGGCCATAGTACGCGTATTGAT,4.21
15,CGTCCAAGGTCAAGGTTAGTGAAAGAGACTCGAA,3.93
16,GATACAGGGTCTGCTAGAGGCCAGAGTATGGAAA,-0.492
17,CGAACTAGGTCAAGGACAGTGCATCTCCGCACGC,2.39
18,AGAACGAGGGCAATGACTTGATAGCACGGGTGGC,0.34
19,CCGAGTAGGTTATGGGGCATTCATGCAACGGTGA,0.118
20,TAGCCTAGGTCAGATCGAGCCAGTATACGCTATA,0.0723

row,Sequence,PBM binding z-score
1,ACTCGCAGGACAAAGGTCAGAGCTACGCCAGTGA,2.77
2,CCTACTGGCCCACGAAAGGTCATTGATTCAGTGA,3.74
3,TCTATTAGTTGAAGGGCAACCAACGAGTCCGTTT,1.11
4,GCGACTGGGGCATCAGCAGGTGACCATAACTTAA,-0.635
5,TCATATAGGTAGATGCTAGGTGAAAGTCCGATCT,0.638
6,TCATATAGGTAAGCAGGTGAAAGTCCGTAAGTTA,0.388
7,TAGCCTACGTCATGGGCCAGTATACCACGCGAAC,-0.472
8,CCAGACAGGTGAAAGGTGACTCAGTCTGGTACGC,1.3
9,CTCGAAAGGCCGGTTGAGGTGAGTATACGGATAA,-0.304
10,ATTGAAAGGTCGAGGTGAGTATAGAGAAAGGGAA,2.87
11,CGAACTAGGTCAGAACAGGACAGTGAAGGATGAT,0.634
12,TTACCAATGTGAGCTGAGGTCGTTGATCCAACTC,1.78
13,TGTCAAAGTTCAAAGGTAAAGTAAGTATCCACAC,4.88
14,CGTATTAGTTGACCATAAGGGCAACCGAAGCTCG,0.396
15,CCTAGCAGGCCAATCTGAGTCACTCAAGGCTTGA,-0.947
16,ATCTCTAGATAAAGATAGTTCAGTGAATGCAAAT,0.517
17,CAAACTAGGACAAGGTCAAAGTCGGTTTGTGCCA,4.36
18,ATATGTAGGTTCTCGGGTCATTCAGTTTGCGCAT,5.04
19,TGGATGAGGTTATAAGATCAGGGAACGTTGCAAA,1.04
20,CCTTACGGGTCACTAACAGGTTATAGCATTTGGA,3.28
